The structures appear in SMILES notation. About 79,000 compounds went through this panel and 15% of them were active in at least one assay; those are over-represented in the sample as a whole. Unmarked numbers belong to inactive results. Calls of active or inactive are those of the source. Rule as the data show it: active = growth inhibition above about 70%; inactive = the rest.

Experiment [1] can be described thus: NCI Yeast Anticancer Drug Screen. Data for the rad50 strain (AID 155).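 Also: 0% = growth of vehicle-only cultures of the same strain.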 The following applies: S. cerevisiae rad50 strain growth inhibition; at 50.0 µM; stronger effect = higher value. The gist of the method:
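Relative growth inhibition (compound vs vehicle) was measured in yeast with a defined repair-gene alteration.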

Experiment [2] in a line: NCI Yeast Anticancer Drug Screen. Data for the mec2-1 strain (AID 157). The following applies: S. cerevisiae mec2-1 strain, at 50.0 µM, stronger effect = higher value. Summed up:
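Readout is yeast growth inhibition, normalised to vehicle-treated controls, in the mec2-1 strain exposed to compound.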

Experiment [3] in a line: NCI Yeast Anticancer Drug Screen. Data for the sgs1 mgt1 strain (AID 161).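 Also: 0% = growth of cultures given vehicle only.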 The following applies: S. cerevisiae sgs1 mgt1 strain, at 50.0 µM, stronger effect = higher value. The gist of the method: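 Yeast cells carrying a defined DNA-repair defect were exposed to test compounds. Growth inhibition was measured relative to vehicle-treated controls.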
Experiment [4] in a line: NCI Yeast Anticancer Drug Screen. Data for the cln2 rad14 strain (AID 165).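 Also: 0% = growth equal to vehicle treated cultures.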 The following applies: S. cerevisiae cln2 rad14 strain, at 50.0 µM, stronger effect = higher value. Summed up:
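Relative to vehicle controls, growth inhibition of compound-treated cln2 rad14 yeast was recorded.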

The nature of experiment [5]: NCI Yeast Anticancer Drug Screen. Data for the bub3 strain (AID 167). The following applies: S. cerevisiae bub3 mutant strain, at 50.0 µM, stronger effect = higher value. Summed up: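 Screening used yeast with an engineered genetic alteration affecting cell cycle control. Compound-exposed cultures were compared with vehicle cultures, and reduced growth was taken as inhibition.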

Experiment [6] in a line: NCI Yeast Anticancer Drug Screen. Data for the mlh1 rad18 strain (AID 175). The following applies: S. cerevisiae mlh1 rad18 strain growth inhibition; at 50.0 µM; stronger effect = higher value. Summed up:
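Test agents were incubated with a yeast strain of defined genotype (DNA damage repair defect). Inhibition of growth was derived by comparison with vehicle-exposed cultures.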

As for `NC(CSC(c1ccccc1)c1ccccc1)C(=O)O` (configuration not stated), the growth inhibition in experiment [1] is 6.3%; in experiment [2], 0%; in experiment [3], 3.35%; in experiment [4], 5%; in experiment [5], 13.4%; in experiment [6], 3.5%.
For the molecule `Cc1cccc(NC(=O)CCl)c1`, the growth inhibition in experiment [1] was 1.65%; in experiment [2] it was -23.4%; in experiment [3] it was 10.8%; in experiment [4], -4.6%; in experiment [5] it was 21.9%; in experiment [6], 19.8%.
Turning to `[Co+2].[Co+2].[O-]CCCN=Cc1ccccc1[O-].[O-]CCCN=Cc1ccccc1[O-]`, the growth inhibition was 53.5% in experiment [1]; 46% in experiment [2]; 60.8% in experiment [3]; -5.1% in experiment [4]; 30.6% in experiment [5]; 58.1% in experiment [6].
For `COC1=C(OC)C23CCc4ccc(OC)c(O)c4C2(CCN3)CC1=O` (configuration not stated), the growth inhibition in experiment [1] was 7.5%; in experiment [2], -10.7%; in experiment [3] it was 25.2%; in experiment [4], 14.1%; in experiment [5], 1.6%; in experiment [6] it was -27.4%.
`C[As+](C)(C)c1cccc(N)c1`: the growth inhibition in experiment [1] is -1.6%; in experiment [2], -6.6%; in experiment [3] it was -10.1%; in experiment [4] it was -14.8%; in experiment [5], -1%; in experiment [6], 0.45%.
Regarding `CO[As](OC)c1ccc(N=Nc2ccc(N(C)C)cc2)cc1`, the growth inhibition in experiment [1] is 98.4% (active); in experiment [2] it was 99.2% (active); in experiment [3], 98.9% (active); in experiment [4], 98.6% (active); in experiment [5], 99% (active); in experiment [6], 99.2% (active).
Consider `COc1ccc(-c2c[se]c(=S)s2)cc1`, for which the growth inhibition is 24.1% in experiment [1]; 10.8% in experiment [2]; -7.35% in experiment [3]; -33.5% in experiment [4]; 4.2% in experiment [5]; 11.3% in experiment [6].
As to `C=CC(=O)NCO`, the growth inhibition in experiment [1] is -3.9%; in experiment [2], 15.2%; in experiment [3] it was -1.4%; in experiment [4], -20.4%; in experiment [5], 3.6%; in experiment [6], -12.3%.
Turning to `CN1CC(NC(=O)N(CCCl)N=O)CC2c3cccc4c3c(cn4N=O)CC21` (configuration not stated), the growth inhibition in experiment [1] was 17.8%; in experiment [2], 10.6%; in experiment [3] it was 21.4%; in experiment [4], 18.6%; in experiment [5] it was -3.7%; in experiment [6], 52.1%.
With `O=S(=O)(O)O.[Co+2].[NH-]CC[NH-].[NH-]CC[NH-].[NH-]CC[NH-]`, the growth inhibition in experiment [1] was 11.1%; in experiment [2], 21.9%; in experiment [3] it was 9.75%; in experiment [4], 17.8%; in experiment [5], 3.2%; in experiment [6], 1%.
For the molecule `[N-]=[N+]=CC(=O)OCC(N)C(=O)O` (configuration not stated), the growth inhibition in experiment [1] was 4.5%; in experiment [2], -12.8%; in experiment [3] it was -5.35%; in experiment [4], 14.1%; in experiment [5], -6.7%; in experiment [6] it was -0.6%.
Take `N#CC(C#N)=Cc1cccc(C#N)c1`: the growth inhibition in experiment [1] is -0.75%; in experiment [2], 21.4%; in experiment [3], -2.85%; in experiment [4], 19.1%; in experiment [5], -4.75%; in experiment [6] it was 3.45%.
Take `Cc1cc(N(CCCl)CCCl)ccc1CN1CCCN(Cc2ccc(N(CCCl)CCCl)cc2C)C1c1ccccc1O`: the growth inhibition in experiment [1] was 0.25%; in experiment [2], 14.5%; in experiment [3] it was 11.1%; in experiment [4], -4.5%; in experiment [5], 0.05%; in experiment [6] it was 31.9%.
As for `Cc1c2ccccc2c(CNCCSCCCl)c2ccc3ccccc3c12`, the growth inhibition in experiment [1] is 97.2% (active); in experiment [2] it was 98.5% (active); in experiment [3], 98.4% (active); in experiment [4] it was 98.3% (active); in experiment [5], 97.5% (active); in experiment [6], 98.8% (active).
With `Cc1cccc(C=NCCOCCOCCN=Cc2cccc(C)c2O)c1O.[Ni]`, the growth inhibition in experiment [1] was -8.3%; in experiment [2], 2.65%; in experiment [3], -13.6%; in experiment [4] it was 1.25%; in experiment [5] it was -19.6%; in experiment [6], -14.2%.
Turning to `CCN(CC)CCN1CC2CCCCC2C1` (configuration not stated), the growth inhibition in experiment [1] was 4.25%; in experiment [2] it was 0.35%; in experiment [3], 1%; in experiment [4], 5.45%; in experiment [5] it was 11.6%; in experiment [6], 3%.
`CSC(SC)P(=O)(Oc1ccccc1)Oc1ccccc1`: the growth inhibition in experiment [1] was -10.4%; in experiment [2], 2.85%; in experiment [3] it was 1.4%; in experiment [4], 4.45%; in experiment [5] it was 8.7%; in experiment [6], 10.6%.
As for `C/C=C(\CC)C1(C(C)C)C(=O)NC(=O)NC1=O`, the growth inhibition was 12.2% in experiment [1]; -1.35% in experiment [2]; -6.3% in experiment [3]; -33.9% in experiment [4]; 2% in experiment [5]; 10.4% in experiment [6].
Take `CN1CN(c2ccccc2)C2(CCN(CC(C)(c3ccc(F)cc3)C3OCCCO3)CC2)C1=O` (configuration not stated): the growth inhibition in experiment [1] was -22.9%; in experiment [2], -18.9%; in experiment [3], -21.9%; in experiment [4], -5.3%; in experiment [5], -27.1%; in experiment [6], 8.95%.
With `O=C1CC23c4ccccc4N4C(=O)CC5OCC=C6CN1C2CC6C5C43` (configuration not stated), the growth inhibition in experiment [1] was 4.1%; in experiment [2], -34.5%; in experiment [3] it was -7.15%; in experiment [4], 7.9%; in experiment [5], 12.8%; in experiment [6], 6.8%.
As to `[C-]#[O+].[C-]#[O+].[C-]#[O+].[C-]#[O+].[C-]#[O+].[C-]#[O+].[C-]#[O+].[C-]#[O+].[C-]#[O+].[C-]#[O+].[Mn].[Mn]`, the growth inhibition in experiment [1] was -21.1%; in experiment [2] it was -12.6%; in experiment [3], -15.2%; in experiment [4], -71.6%; in experiment [5], 4.45%; in experiment [6], -25.9%.
With `COc1ccc(CC2OC3(CCCCC3)CC3CCCCN32)cc1` (configuration not stated), the growth inhibition was 23.2% in experiment [1]; 13.9% in experiment [2]; 11.5% in experiment [3]; 7.65% in experiment [4]; -5.6% in experiment [5]; 6% in experiment [6].

These data come from PubChem BioAssay (NCI).
